Hit rate of the full screen: of about 290,000 compounds, about 2,300 (0.79%) were called active. The sample holds actives, similar compounds and a random draw of the others, so the mix is not that of the screen. Values without a mark were called inactive. Rule as the data show it: active = inhibition above about 22%; inactive = the rest.

This test in a line: cytotoxicity in IEC-6 intestinal epithelial cells, primary screen, cytotoxicity control for KLF5 inhibitor project, cell-based, luminescence (AID 1825).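 Also: 0% = plate median of test compound wells and 100% = cytotoxic reference compound wells.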 The following applies: IEC-6 cytotoxicity, luminescence viability; at 5 µM; hits give high values.
Consider `CC1C(=O)Nc2ccc(S(=O)(=O)N3CCN(c4ccccc4F)CC3)cc2NC1=O` (stereo not drawn), for which the inhibition is 1.5%.

On to `COc1cccc(N2C(=O)CN(Cc3ccccc3)C2=S)c1`, for which the inhibition was 9.4%. For `COC(=O)COc1ccc2c(=O)c(Oc3ccccc3Br)coc2c1`, the inhibition is 5.7%. For `COc1ccc(-c2cn(-c3ccc(OC)cc3)c(=S)[nH]2)cc1`, the inhibition was -3.2%. For `CC(C)(C)c1cc[n+](-c2[nH]c(=O)sc2/C=N/N=C(\[O-])c2ccccc2)cc1`, the inhibition is 4.2%. Then `CCC(C)N1CC(=O)N2Cc3[nH]c4ccccc4c3C[C@H]2C1=O` (stereo partly drawn), with 9.4%; and `CC(C)c1cc(C(=O)O)n[nH]1`, with 1.7%; and `CCCCCCn1cc(C(=O)O)c(=O)c2cc(F)c(N3CCCCC3)cc21`, with 2.5%. Regarding `CN1CCN(c2ccc(NC(=O)c3ccccc3)cc2)CC1`, the inhibition is -2.5%. For `Cc1ccc(CNC(=O)C2CC(c3ccccc3[N+](=O)[O-])=NO2)o1` (stereo not drawn), the inhibition is 4.8%. In the case of `NC(=O)c1oc2ccccc2c1NC(=O)CS(=O)(=O)c1ccccc1` it was 6.1%; in that of `CCOc1cc(/C=N/Nc2cc(C)nc3ccc(C)cc23)ccc1O`, -8.1%; in that of `COc1ccc(S(=O)(=O)Nc2ccc3c(c2)OCO3)cc1Cl`, 0.7%.

Turning to `C/C(=N\N(C)C)c1ccc(OCCOc2ccc([N+](=O)[O-])cc2)cc1`, the inhibition was 2.8%. Turning to `Cc1onc(C(=O)NCc2ccc(F)cc2)c1[N+](=O)[O-]`, the inhibition was -2.3%.

For `CCOc1cc(/C=C/c2nc3ccccc3c(=O)[nH]2)cc(Br)c1OC`, the inhibition was 48.7% (active). Take `Cc1nnc(NC(=O)Nc2ccc(Cl)c(Cl)c2)s1`: the inhibition was 4.3%.

As for `O=S(=O)(NCCc1ccc(Cl)cc1)c1cccs1`, the inhibition was 6.4%. Regarding `COc1ccc(Nc2ncc(C(=O)N3CCN(c4ccccc4OC)CC3)c3ccccc23)cc1`, the inhibition was 11.7%. For `O=C(NCCCN1CCOCC1)c1cc(-c2cccc(O)c2)on1`, the inhibition was -0.6%. For `COc1ccc(/C=C/C(=O)Nc2ccc(C34CC5CC(CC(O)(C5)C3)C4)cc2)cc1OC`, the inhibition was 18.5%. Regarding `COc1ccc2cc(S(=O)(=O)Nc3ccccn3)ccc2c1`, the inhibition was 1.9%. For the compound `CCOC(=O)N1CCN(CCC(=O)Nc2ccccc2)CC1`, the inhibition is -5.3%.

Take `Cc1ccc([N+](=O)[O-])cc1S(=O)(=O)N1CCCN(C)CC1`: the inhibition is 3.1%. In the case of `COc1ccccc1Nc1ncnc2c1oc1ccccc12`, the inhibition was -0.2%. Turning to `Cc1ccc(NS(=O)(=O)c2ccc(C(C)(C)C)cc2)cn1`, the inhibition was -0.9%.

As to `Cc1cccc(CNS(=O)(=O)c2ccc(-c3cnc(C4CC4)o3)cc2)c1`, the inhibition was 4.4%. With `COc1ccc(/C=C/c2noc(-c3ccccc3OC(C)=O)n2)cc1`, the inhibition is -0.4%. In the case of `COc1ccc2c(c1OC)C(=O)OC2Nc1nc(-c2ccccc2)cs1` (stereo not drawn), the inhibition was 21.9% (active). In the case of `Cc1cccc(-n2ncc(C#N)c2-n2cccc2)c1`, the inhibition is 1.1%. Turning to `Cc1nn2c(NCCN(C)C)c3c(nc2c1-c1ccccc1)CCC3`, the inhibition was 25% (active). `COc1ccccc1C(C)NC(=O)Cc1ccsc1` (stereo not drawn): the inhibition was 1.9%. In the case of `Cc1ccc(Nc2nc(N3CCOCC3)nc(N3CCOCC3)n2)cc1Cl` it was 68.1% (active); in that of `CCOc1ccccc1NC(=S)NC(=O)CCc1ccccc1`, -2.9%. Regarding `C[N+](C)(C)CCNC(=O)c1cc[n+](Cc2ccccc2)c(/C=N/O)c1`, the inhibition was -6.3%. Consider `O=C(Nc1nnc(C2CC2)s1)c1ccccn1`, for which the inhibition is 27.4% (active). `COc1ccc(C(=O)Nc2cc(C)c(NC(=O)c3ccccc3OC)cn2)cc1`: the inhibition was -2.8%.

For `COc1ccc(CCNc2nc(-c3cccc(NC(C)=O)c3)cs2)cc1OC`, the inhibition is 2.3%.

Consider `CCOC(=O)CNc1nc(Cl)nc(Nc2ccc(OC)cc2OC)n1`, for which the inhibition was 6.5%. `NC(=O)CSc1nnc(NC(=O)c2ccc(Br)o2)s1`: the inhibition was -5.8%. Consider `COc1cc(OC)c(OC)cc1/C=N/Nc1ncnc2c1[nH]c1ccc(C)cc12`, for which the inhibition is -4.4%. Consider `O=S(=O)(c1ccc(Br)cc1)N1CCC(c2nc3ccccc3[nH]2)CC1`, for which the inhibition was 43.7% (active). Regarding `Cc1ccc(NS(=O)(=O)c2ccc(F)cc2)nc1`, the inhibition is 1.3%. As for `CCCOn1c(-n2nc(C)cc2C)nc2ccccc2c1=O`, the inhibition is 54.7% (active). In the case of `Cc1ccccc1NC(=O)CSc1nc2ccc(Nc3nc(N4CCOCC4)nc(N4CCOCC4)n3)cc2s1` it was 3.9%; in that of `CC1CCCN(S(=O)(=O)c2ccc(-c3ccc(=O)[nH]n3)o2)C1` (stereo not drawn), 2.6%; in that of `Cc1ccc(-c2nn(-c3ccccc3)cc2/C=C2\SC(=S)N(CCCCCC(=O)O)C2=O)o1`, -8.8%. Regarding `CC(=O)Nc1ccc(Nc2ncnc3c2nnn3Cc2ccccc2Cl)cc1`, the inhibition is 1.1%. For `COc1ccc(C)cc1-n1nnnc1SCc1nc2ccccc2c(=O)[nH]1`, the inhibition was 3.2%.

With `Cc1cccc(N(C(=O)Cn2nnc(-c3ccc(C)o3)n2)C(C(=O)NC2CCCC2)c2ccncc2)c1` (stereo not drawn), the inhibition was -3.9%. For the compound `C/C(=N\NC(=O)c1ccoc1C)c1ccccc1O`, the inhibition is 98.7% (active). For `COc1cccc(-c2cc(C(=O)N3CCN(c4ccccc4OC)CC3)no2)c1`, the inhibition is 12.1%. Regarding `Fc1ccc2[nH]c3c(N4CCN(Cc5ccc6c(c5)OCO6)CC4)ncnc3c2c1`, the inhibition was 19.7%.

With `COc1ccccc1N1CCN(C(=O)c2cc(=O)c3cc(C)cc(C)c3o2)CC1`, the inhibition is 93.6% (active). For the compound `CN(C)CCNC(=O)c1[nH]nc2c1CCc1ccccc1-2`, the inhibition is -3.9%. Take `COc1ccc(CNC(=O)C(C)n2nc(C)c3c(C)n(-c4ccccc4)nc3c2=O)c(OC)c1` (stereo not drawn): the inhibition is 0.3%.

Take `CCc1ccccc1NC(=S)Nc1cc(OC)c(NC(=O)C(C)C)cc1OC`: the inhibition was -1.1%.

In the case of `COC(=O)Nc1nc2ccc(Sc3ccccc3)cc2[nH]1`, the inhibition is 81.4% (active). Take `Cc1ccc(S(=O)(=O)C2(S(=O)(=O)c3ccc(C)cc3)CCCC2)cc1`: the inhibition is 45.6% (active).

Take `CC(C)NC(=S)N1CCN(C(c2ccccc2)c2ccccc2)CC1`: the inhibition is -1.6%. Regarding `Cc1ccc(N2C(=O)C(Cc3ccccc3)NC2=S)cc1` (stereo not drawn), the inhibition was 24.6% (active). As to `CCc1ccc(CN(C)C(=O)C2CCC(=O)N(Cc3cccc(OC)c3)C2)nc1` (stereo not drawn), the inhibition is 5.8%. As for `Cn1c(=O)c2c(nc(NCCc3ccccc3)n2Cc2ccccc2)n(C)c1=O`, the inhibition was -1.8%.

Turning to `CN(NC(=O)c1ccccc1F)c1nc(C(F)(F)F)nc2ccccc12`, the inhibition is 83.3% (active).

For `N#C/C=C/N1CCN(Cc2ccc3c(c2)OCO3)CC1`, the inhibition is -5.9%.

`Cn1cc(CNC(=O)c2ccc(OC3CCN(Cc4ccccn4)CC3)cc2)cn1`: the inhibition was 5.4%. Consider `Cc1ccc(N2CC(C(=O)NCCS(=O)(=O)N3CCN(c4ccccc4)CC3)CC2=O)cc1` (stereo not drawn), for which the inhibition was -4.2%. With `O=C(NNc1ccccn1)c1ccc(Cl)nc1`, the inhibition was -4.7%.

With `COc1ccc(CCNC(=O)c2ccccc2OCc2ccccc2)cc1`, the inhibition was -0.9%. In the case of `CCOC(=O)C1CCN(C(=O)/C=C/c2cc(OC)c(OC)c(OC)c2)CC1`, the inhibition is -2.6%. Consider `O=C(CCN1C(=O)C2C3C=CC(C3)C2C1=O)Nc1ccccc1F` (stereo not drawn), for which the inhibition was -2.4%. With `O=[N+]([O-])c1cccc(Nc2c3ccccc3nc3ccccc23)c1`, the inhibition is -0.9%.

As to `COc1ccccc1NC(=O)c1ccc(C)s1`, the inhibition is 34.8% (active).

`CC(NC(=O)Cn1cc(C(F)(F)F)cc(Cl)c1=O)c1ccccc1` (stereo not drawn): the inhibition was 4.4%. As for `CCC(CC)c1nnc(NC(=O)C2CCN(C(=O)c3ccco3)CC2)s1`, the inhibition was -0.9%.

Take `COCCNc1ncnc2c1nc1n2CCCC1`: the inhibition was 2.4%. As to `O=C(/C=C/Sc1ncn[nH]1)c1ccc(Cl)cc1`, the inhibition was 96.3% (active). As to `Cc1ccc(-c2cc(C(=O)NCC3CCCO3)c3ccccc3n2)o1` (stereo not drawn), the inhibition was -6%. As for `CCN(C(=O)COC(=O)c1ccc(COc2ccc3c(C)cc(=O)oc3c2)cc1)C1CCS(=O)(=O)C1` (stereo not drawn), the inhibition is -1.8%.

Regarding `O=[N+]([O-])c1ccccc1S(=O)(=O)Nc1cccc2cccnc12`, the inhibition is 55.6% (active).

For `CC(C)[C@@H](C(=O)O)N(Cc1cccc(CN([C@H](C(=O)O)C(C)C)S(C)(=O)=O)c1)S(C)(=O)=O`, the inhibition is -3.4%. In the case of `COc1ccc(-c2cc(C(F)(F)F)nc(S(C)(=O)=O)n2)cc1OC` it was 26.4% (active).

`CC(C)C(=O)NCC(c1cccs1)S(=O)(=O)c1ccc(F)cc1` (stereo not drawn): the inhibition was 7.2%. Then `CCOC(=O)/C=C/C(=O)OCC(=O)NC(c1ccccc1)c1ccccc1`, with 50.9% (active); and `O=C1c2ccccc2C(=O)N1c1cccc2ccccc12`, with -0.4%; and `COc1ccc(C(=O)NCC(=O)N/N=C/c2cccnc2)cc1`, with 3.2%. With `CCCOc1ccccc1C1CC(=O)Nc2cc3c(cc21)OCO3` (stereo not drawn), the inhibition is 77.5% (active). For the compound `O=C(CN1CCCCCC1)Nc1ccc(Cl)cc1F`, the inhibition was 8.4%.

`COc1ccccc1NC(=O)c1ccc(N2CC3CC(C2)c2cccc(=O)n2C3)c(NC(=O)c2cccnc2)c1` (stereo not drawn): the inhibition was 2.1%.

With `COc1ccc(C2=Nc3cc(C)ccc3OC2)cc1`, the inhibition is -0.6%. Turning to `COc1ccc(CNS(=O)(=O)c2cc(-c3cc(C)no3)ccc2C(C)C)cc1`, the inhibition is 77.6% (active). Turning to `Cc1ccc(NS(=O)(=O)c2ccc(C)c(NC(=O)COc3ccc4ccccc4c3)c2)c(C)c1`, the inhibition was -2%. In the case of `COCCOC(=O)c1[nH]c2c(c1C)C(=O)CC(c1ccc(OC)cc1)C2` (stereo not drawn), the inhibition is 2.6%. Then `CC(=O)Nc1c2c(nn1-c1cccc(C)c1)CSC2`, with 2.5%; and `Cc1cc(N/N=C\c2ccc(Br)cc2)nc(-n2nc(C)cc2C)n1`, with -0.5%; and `COc1ccccc1CCNC(=O)c1c(C)nn(CC(C)C)c1Cl`, with -4.6%. With `CCC1CCCCN1C(=O)CSc1nc2c(c(=O)n1C)SC(C)C2` (stereo not drawn), the inhibition is 0%. Consider `Cc1ccc2cc(C)c(N3CCN(c4ccc(F)cc4)CC3)nc2c1`, for which the inhibition was -5.5%.
